# Reference: PubChem BioAssay (NCI)
# Values joined by “and” are separate entries in the source; they are usually repeats but may differ in a detail not shown here. Equal values may be shown once. Compounds without any hit were thinned out: in the full panel of roughly 83,000, 20% have a hit.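 The test compound was applied at a single concentration to cells in 96-well plates for 48 hours, and percent growth was recorded.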 Active and inactive are the calls of the source. Starred links: 1 amine or outer side, 2 acyl side, 3 side chain; linkers in the order of their positions; H or OH if unused. Positions of bridges follow the written chain, without caps; N, C: chain ends. Non-standard residues stand in square brackets, D forms with d. Residues, ends and D or L forms follow the SMILES beside them. Chains are numbered I, II in the order given. Actinocin(9to1) = Cc1c2oc3c(C)ccc(C(=O)[*:1])c3nc-2c(C(=O)[*:2])c(N)c1=O; aThr = C[C@H](O)[C@H](N)C(=O)O; NMeV = CN[C@H](C(=O)O)C(C)C; Sar = CNCC(=O)O
# Tested on: COLO 205 colon
# Assay: NCI-60 one-dose screen, 48 h (100 = growth as untreated, 0 = no growth, -100 = all killed)
# Settings: 0.0025 µM
# Method: Cells are grown in 96 well plates and exposed to the test compound for 48 hours. Compounds are tested at a single concentration, which is 10^-5 M for most compounds. The reported endpoint is percent growth (GI% or GIPRCNT), where numbers from 0 - 100% represent growth inhibition, and numbers from -100% - 0 represent cell death. For example, a value of 40 represents 60% growth inhibition. A value of 0 means no net growth occurred over the course of the experiment. A value of -40 indicates 40% of cells at the beginning of the experiment died by the end of the experiment. A value of -100 means all cells are dead at the end of the experiment.
# NCI-60 Human Tumor Cell Lines Screen was performed using the standard one-dose NCI protocol, which is described in more detail at https://dtp.cancer.gov/discovery_development/nci-60/default.htm.
# Compounds with GIPRCNT values below 10 were considered active. Activity score was based on GIPRCNT using the following formula: […]
# Score is 0 for GIPRCNT values of 100 or above, 50 for GIPRCNT values of 0, and 100 for GIPRCNT values of -100.
row,Structure (SMILES),growth
1,"Cc1c2oc3c(C)ccc(C(=O)N[C@@H]4C(=O)N[C@H](C(C)C)C(=O)N5CCC[C@H]5C(=O)N(C)CC(=O)N(C)[C@@H](C(C)C)C(=O)O[C@H]4C)c3nc-2c(C(=O)N[C@@H]2C(=O)N[C@H](C(C)C)C(=O)N3CCC[C@H]3C(=O)N(C)CC(=O)N(C)[C@@H](C(C)C)C(=O)O[C@H]2C)c(N)c1=O (I: [aThr][dV]P[Sar][NMeV] / II: [aThr][dV]P[Sar][NMeV]; ester I:1-I:C, II:1-II:C; linker I:N-II:N via Actinocin(9to1))",44.2% (inactive)

# Same assay, conditions: 10 µM
row,Structure (SMILES),growth
1,O=c1[nH]cc(F)c(=O)[nH]1,51.4% (inactive) and 39.4% (inactive)
2,"Cc1c2oc3c(C)ccc(C(=O)N[C@@H]4C(=O)N[C@H](C(C)C)C(=O)N5CCC[C@H]5C(=O)N(C)CC(=O)N(C)[C@@H](C(C)C)C(=O)O[C@H]4C)c3nc-2c(C(=O)N[C@@H]2C(=O)N[C@H](C(C)C)C(=O)N3CCC[C@H]3C(=O)N(C)CC(=O)N(C)[C@@H](C(C)C)C(=O)O[C@H]2C)c(N)c1=O (I: [aThr][dV]P[Sar][NMeV] / II: [aThr][dV]P[Sar][NMeV]; ester I:1-I:C, II:1-II:C; linker I:N-II:N via Actinocin(9to1))",-56.7% (active)
3,COc1cc(C(C)(C)C)cc(OC)c1C(O)(c1c(OC)cc(C(C)(C)C)cc1OC)c1c(OC)cc(C(C)(C)C)cc1OC,-89.2% (active)
4,S=c1[nH]nc(Cc2ccccc2)c(=S)[nH]1,106% (inactive)
5,BrC/C=C/C[P+](c1ccccc1)(c1ccccc1)c1ccccc1,16.5% (inactive)
6,O=C(/C(=C/c1ccccc1)CBr)c1ccccc1,92.6% (inactive)
7,N#C/C(=C1C=C/C(=N\O)C(Cl)=C\1)c1ccccc1,38.3% (inactive)
8,CSc1ccc2c(c1)C(N1CCN(C)CC1)Cc1ccccc1S2 (configuration not stated),-75.1% (active)
9,CN(C)CCC(=O)c1c[nH]c2ccccc12,111% (inactive)
10,Nc1ccc2cc(Br)c3ccccc3c2c1,115% (inactive)
11,Cc1cc(NCCCN(C)C)c2ccc3c(ccc4c(NCCCN(C)C)cc(C)nc43)c2n1,-82.8% (active)
12,Cc1cnc(/C=N\NC(N)=S)c2cccc(N)c12,15.1% (inactive)
13,CN1CCN(c2ccc3nc(-c4ccc5nc(-c6ccc(O)cc6)[nH]c5c4)[nH]c3c2)CC1,72% (inactive)
14,CCCCCCCCCCCCCCCCCN,99.8% (inactive)

# Same assay, conditions: 25 µM
row,Structure (SMILES),growth
1,O=c1[nH]cc(F)c(=O)[nH]1,40.2% (inactive)

# Same assay, conditions: 50 µM
row,Structure (SMILES),growth
1,O=c1[nH]cc(F)c(=O)[nH]1,33.5% (inactive)
